{"source": "PubChem BioAssay AID651718", "about": "(The Scripps Research Institute Molecular Screening Center, 2012)", "note": "About 2,700 (0.75%) of roughly 360,000 compounds were called active. What follows is part of a selection rich in actives, with near analogues and random picks from the rest. A number with no mark means an inactive call. No stated cut-off is given here; in the data, active means inhibition above about 4.5%; inactive means the rest.", "data": [{"system": "Methionine sulfoxide reductase A (Bos taurus)", "assay": "bovine MsrA enzyme inhibitors, primary screen, biochemical, absorbance, HTS (AID 651718);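 further: 0% = vehicle wells with enzyme and 100% = reference inhibitor wells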", "conditions": "purified bovine MsrA, absorbance read-out; at 15.5 µM; stronger effect = higher value", "values": [{"compound": "O=C(Cc1ccccc1)N/N=C/c1ccc(Cl)cc1Cl", "inhibition": "0.83%"}, {"compound": "CCN(CC)CC1(O)CCN(C(=O)c2ccc(Cl)c(Cl)c2)CC1", "inhibition": "-0.14%"}, {"compound": "COc1ccc(/C=C2\\N=C3CCCN3C2=O)cc1", "inhibition": "4.73% (active)"}, {"compound": "C[C@H](O)[C@@H]1CN2CCc3ccc(-c4ccc5c(c4)OCO5)cc3[C@@H]2C[C@@H]1N(C)C(=O)C1CCCCC1", "inhibition": "-0.49%"}, {"compound": "C[C@@H]1ON(C)[C@H]2C[C@H]3c4cc(N5CCOCC5)ccc4CCN3C[C@@H]12", "inhibition": "-1.23%"}, {"compound": "CCCCOC(=O)CCCc1ccc([N+](=O)[O-])cc1[N+](=O)[O-]", "inhibition": "4.36%"}, {"compound": "Cc1cc(C(C)(C)C)cc(S(=O)(=O)Nc2ccc(C(=O)O)cc2)c1C", "inhibition": "1.5%"}, {"compound": "CCN1C(=O)N[C@@H]2C[C@H](C(=O)N3CCCC3)[C@H](C)[C@H](c3ccccc3)C[C@@H]21", "inhibition": "-0.32%"}, {"compound": "Cc1cc(C(=O)N/N=C/c2ccc(O)c([N+](=O)[O-])c2)c(C)n1-c1ccc(F)cc1", "inhibition": "4.88% (active)"}, {"compound": "O=C(N/N=C/c1cccc(OC(=O)c2ccc([N+](=O)[O-])cc2)c1)c1cccnc1", "inhibition": "-0.13%"}, {"compound": "Cc1ccc(-c2ccc(/C=C(\\C#N)C(N)=S)o2)c([N+](=O)[O-])c1", "inhibition": "10.9% (active)"}, {"compound": "N/C(=N\\OS(=O)(=O)c1cccc([N+](=O)[O-])c1)c1ccncc1", "inhibition": "-0.51%"}, {"compound": "CC(=O)C1=C(C)N(Cc2ccc(Cl)cc2)C(=S)NC1c1ccc(F)cc1", "note": "(configuration not stated)", "inhibition": "0.08%"}, {"compound": "COc1cccc(-c2nn(C)c3sc(C(=O)N4CCN(c5ccccc5)CC4)cc23)c1", "inhibition": "4.59% (active)"}, {"compound": "Cc1cccc(C(=O)NC2CCN(CC(=O)Nc3cccc(Cl)c3)CC2)c1", "inhibition": "-0.97%"}, {"compound": "O=C(C(=O)N1CCC(CNC(=O)c2cccnc2Cl)CC1)c1cccs1", "inhibition": "0.64%"}, {"compound": "CC(=O)C(C)n1cnc2scc(-c3ccc(C)cc3)c2c1=O", "note": "(configuration not stated)", "inhibition": "0.23%"}, {"compound": "CCc1nnc(NC(=O)[C@@H](NC(=O)c2cccc(C)c2)C(C)C)s1", "inhibition": "0.82%"}, {"compound": "Cc1ccc(NC(=O)/C(=C\\c2ccccc2)NC(=O)c2ccco2)cc1", "inhibition": "1.7%"}, {"compound": "CCN1CCCC1CNC(=O)c1cc2cc(OC)c(OC)cc2[nH]1", "note": "(configuration not stated)", "inhibition": "2.2%"}, {"compound": "Cc1cccc2cc(C#N)c(N3CCCC3)nc12", "inhibition": "7.71% (active)"}, {"compound": "O=C(NCC(c1ccco1)N1CCc2ccccc21)c1cccc(F)c1", "note": "(configuration not stated)", "inhibition": "-0.1%"}, {"compound": "CN1CCN(CCC(=O)N/N=C/C=C2\\N(C)c3ccccc3C2(C)C)CC1", "inhibition": "4.78% (active)"}, {"compound": "O=C(CNC(=O)C(c1ccccc1)c1ccccc1)N/N=C\\c1ccc2c(c1)OCO2", "inhibition": "1.12%"}, {"compound": "CC1(C)N=C(c2ccccn2)C(C)(C)N1O", "inhibition": "0.21%"}, {"compound": "Cc1ccc(N)cc1CN1CCN(c2ncc(Cc3ccccc3)cn2)CC1", "inhibition": "-0.75%"}, {"compound": "COC(=O)[C@]12C[C@H](CC(=O)N3CCN(C(=O)C4CC4)CC3)C(=O)N(Cc3ccc4c(c3)OCO4)C1=C[C@H](C(C)(C)C)O[C@@H]2C", "inhibition": "-0.48%"}, {"compound": "COc1ccccc1-c1ccc([C@@H]2C[C@H]3[C@H](CON3C)CN2S(=O)(=O)c2cc(Cl)cc(Cl)c2)cc1", "inhibition": "-0.24%"}, {"compound": "Cc1ccc(S(=O)(=O)Nc2nc(C)cc(N/N=C/c3ccc(O)cc3)n2)cc1", "inhibition": "9.28% (active)"}, {"compound": "O=C(CNC(=O)c1cccs1)N/N=C/c1cccc(Br)c1", "inhibition": "0.52%"}, {"compound": "COc1cc(/C=C/C(=O)OCC(=O)N2CCOCC2)ccc1OCC#N", "inhibition": "2.74%"}, {"compound": "CC(=NNC(N)=O)c1ccc(Cl)c(-n2cccc2)c1", "inhibition": "-0.35%"}, {"compound": "O=C(NS(=O)(=O)c1cccs1)[C@H]1O[C@@H](n2ccc(=O)[nH]c2=O)[C@H](O)[C@@H]1O", "inhibition": "-0.74%"}, {"compound": "CC(C)(C)n1nc(C2CC2)c(Br)c1NC(=O)c1ccccc1F", "inhibition": "-0.05%"}, {"compound": "Brc1ccc(COCCc2cn(Cc3ccccc3)c3ccccc23)cc1", "inhibition": "-0.08%"}, {"compound": "COc1ccc(CNS(=O)(=O)c2cc(Br)ccc2Br)cc1", "inhibition": "0.62%"}, {"compound": "CC(C)CC(CC(C)C)=NNC(=O)c1ccc(CSc2nncn2C)cc1", "inhibition": "-0.77%"}, {"compound": "CCOC(=O)c1cc(C)nc(S(C)(=O)=O)c1C#N", "inhibition": "1.83%"}, {"compound": "O=C(Cc1ccccc1)Nc1ccc(NC(=O)c2cccnc2)cc1", "inhibition": "-0.64%"}, {"compound": "O=C1/C(=C\\Nc2ccccc2)CCN1c1ncccn1", "inhibition": "5.03% (active)"}, {"compound": "CCCC(=O)N1CCC1(C)C(=O)NS(=O)(=O)c1ccc(Cl)cc1", "note": "(configuration not stated)", "inhibition": "-0.68%"}, {"compound": "COC(=O)c1sccc1N/N=C(\\C)c1ccc(F)c(Cl)c1", "inhibition": "-0.14%"}, {"compound": "O=C(/C=C/Sc1ncn[nH]1)c1ccc(Cl)cc1", "inhibition": "5.19% (active)"}, {"compound": "COC(=O)C1=C(C)N(Cc2cccc(C(F)(F)F)c2)C(=NCc2ccccc2)NC1c1ccccc1C(F)(F)F", "note": "(configuration not stated)", "inhibition": "-1.24%"}, {"compound": "NC(=O)C1(Nc2ccc([N+](=O)[O-])cc2)CCCC1", "inhibition": "1.4%"}, {"compound": "O=C(Cc1c[nH]c2ccccc12)N/N=C/c1cccc(F)c1", "inhibition": "0.41%"}, {"compound": "CCOc1ccccc1C(=O)N1CCC[C@@H]1C(=O)N1CCC[C@H]1C(=O)NCc1ccccc1", "inhibition": "0%"}, {"compound": "CC(C)(C)NC(=O)CSc1nnc(NC(=O)CCc2ccccc2)s1", "inhibition": "0.59%"}, {"compound": "Cc1cc(C)nc(NC2=NCC(=O)N2c2ccc(Cl)cc2)n1", "inhibition": "3.92%"}, {"compound": "CC(C)=C1SC(N2CCN(c3ccc(C)c(Cl)c3)CC2)=NC1=O", "inhibition": "-1.4%"}, {"compound": "O=S1(=O)c2c(cccc2N2CCCC2)O[C@H](COCc2ccccc2)CN1C1CC1", "inhibition": "0.28%"}, {"compound": "CCN(CC)c1ccc(C(=O)N/N=C(\\C)c2cccc(OC)c2)cc1", "inhibition": "1.78%"}, {"compound": "COc1ccccc1-c1n[nH]c2c1[C@H](C)CC[C@H]2C(C)C", "inhibition": "12.6% (active)"}, {"compound": "NS(=O)(=O)c1ccc2nc(NC(=O)CS(=O)(=O)c3ccc(F)cc3)sc2c1", "inhibition": "0.94%"}, {"compound": "CN1/C(=C\\C=C2\\N=C(c3ccc(F)cc3)OC2=O)C(C)(C)c2ccccc21", "inhibition": "0.34%"}, {"compound": "CSc1nnc(SCc2nc3sc(C(=O)O)c(C)c3c(=O)[nH]2)s1", "inhibition": "0%"}, {"compound": "COc1ccc(Cl)cc1NC(=O)CN(C)C(=O)c1cn(-c2ccccc2)nc1-c1cccs1", "inhibition": "0.13%"}, {"compound": "Nc1ncnc2c1ncn2[C@@H]1O[C@H](C(=O)N[C@@H](CCc2ccccc2)C(=O)NCC(=O)N2CCOCC2)[C@@H](O)[C@H]1O", "inhibition": "-0.08%"}, {"compound": "Cc1n[nH]c(=O)nc1N/N=C/c1cccs1", "inhibition": "5.54% (active)"}, {"compound": "Cc1[nH]nc2c1C(c1ccc(Br)cc1)NC2=O", "note": "(configuration not stated)", "inhibition": "0.64%"}, {"compound": "Cc1ccccc1C(CC(=O)c1cccs1)C(C#N)C#N", "note": "(configuration not stated)", "inhibition": "5.15% (active)"}, {"compound": "O=C(CNC(=O)c1cccnc1)N/N=C/c1cc(Br)c(O)c(Br)c1", "inhibition": "8.83% (active)"}, {"compound": "CC(=O)Nc1ccc2c3c(ccc([N+](=O)[O-])c13)CC2", "inhibition": "0.76%"}, {"compound": "COC(=O)[C@H](CC(C)C)NS(=O)(=O)c1c(F)cccc1F", "inhibition": "1.4%"}, {"compound": "COCCN(CCOC)S(=O)(=O)NC[C@H]1O[C@@H](n2cnc3c(N)ncnc32)[C@H](O)[C@@H]1O", "inhibition": "-0.9%"}, {"compound": "O=C(/C=C/c1ccco1)NC(=S)N1CCCCC1", "inhibition": "2.5%"}, {"compound": "COc1cccc(CNCc2ccc3c(c2)OCO3)c1", "inhibition": "0.46%"}, {"compound": "O=C(Nc1cccc(F)c1)c1coc(=O)c(Br)c1", "inhibition": "5.37% (active)"}, {"compound": "C[C@H]1CN([C@@H](C)CO)C(=O)CCCn2nncc2CO[C@@H]1CN(C)C(=O)Nc1ccc(N2CCN(C)CC2)cc1", "inhibition": "-0.42%"}, {"compound": "CNS(=O)(=O)c1ccc(NC(=O)C2CC(=O)N(c3ccc(Cl)cc3)C2)cc1", "note": "(configuration not stated)", "inhibition": "1.4%"}, {"compound": "CCNC(=S)NNC(=O)c1ccc2ncccc2c1", "inhibition": "0.98%"}, {"compound": "CCOc1cc(/C=N/NC(=O)c2ccncc2)cc(Br)c1O", "inhibition": "2.43%"}, {"compound": "COC(=O)C(C(=O)OC)c1ccccc1NS(=O)(=O)c1cccc2ccccc12", "inhibition": "-0.65%"}, {"compound": "CCOc1cc(/C=C2\\SC(N3CCCCC3)=NC2=O)ccc1O", "inhibition": "4.93% (active)"}, {"compound": "CN(C)C(=O)N1CCN(C(=O)[C@@H](Cc2ccccc2)NC(=O)[C@H]2O[C@@H](n3ccc(N)nc3=O)[C@H](O)[C@@H]2O)CC1", "inhibition": "0.17%"}, {"compound": "COc1ccc(/C=C/C(=O)Nc2ccc(C34CC5CC(CC(O)(C5)C3)C4)cc2)cc1OC", "inhibition": "2.4%"}, {"compound": "CN(Cc1ccccc1)C(=O)c1ccc(NC2=NC3CS(=O)(=O)CC3S2)cc1", "note": "(configuration not stated)", "inhibition": "1.72%"}, {"compound": "COC(=O)[C@]12C[C@H](CC(=O)NCCc3ccccc3OC)C(=O)N(Cc3ccccc3)C1=C[C@H](C(C)C)O[C@@H]2C1CC1", "inhibition": "0.87%"}, {"compound": "CCOC(=O)c1c(NC(=S)NC(=O)/C=C/c2cccs2)sc(C)c1C", "inhibition": "-0.71%"}, {"compound": "Cc1ccccc1N/N=C/c1ccc(N2CCOCC2)cc1", "inhibition": "1.63%"}, {"compound": "CS(=O)(=O)c1ccc2nc(NC(=O)c3ccc(Cl)nc3)sc2c1", "inhibition": "4.77% (active)"}, {"compound": "Cc1ccc(NC(=O)N2c3ccccc3SC2c2ccco2)c(C)c1", "note": "(configuration not stated)", "inhibition": "-0.74%"}]}]}
